# Laboratory results from PubChem BioAssay AID1645851 (National Center for Advancing Translational Sciences (NCATS), 2021).
# The campaign covered roughly 140,000 compounds. About 1,200 (0.86%) were called active. This is one part of a sample in which actives are shown more often than they occur. Cut-off read from the data, not from the text of the source: active = activity change below about -25%; inactive = the rest.
# Biological target: Inositol hexakisphosphate kinase 1 (Homo sapiens) (UniProt Q92551)
# Sequence (Q92551 whole entry, looked up): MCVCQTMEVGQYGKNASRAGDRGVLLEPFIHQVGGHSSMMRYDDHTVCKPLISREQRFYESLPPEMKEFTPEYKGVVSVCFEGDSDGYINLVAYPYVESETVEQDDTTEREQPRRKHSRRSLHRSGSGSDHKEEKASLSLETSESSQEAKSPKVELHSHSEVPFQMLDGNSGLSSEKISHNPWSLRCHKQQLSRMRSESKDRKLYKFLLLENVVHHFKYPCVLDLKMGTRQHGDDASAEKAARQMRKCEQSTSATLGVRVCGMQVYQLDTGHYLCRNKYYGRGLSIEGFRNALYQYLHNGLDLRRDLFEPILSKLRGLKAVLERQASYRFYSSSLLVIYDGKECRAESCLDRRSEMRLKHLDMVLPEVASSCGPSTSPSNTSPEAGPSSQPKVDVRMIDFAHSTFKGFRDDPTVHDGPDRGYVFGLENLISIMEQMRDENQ
# Assay: Primary qHTS assay for small molecule inhibitors of Inositol hexaphosphate kinase 1 (IP6K1); note: series mostly up to about 58 µM
# Conditions: ADP-Glo luminescence, 2 h, stronger effect = lower value
# Description: Assay Provider: Huijun Wei, M.S., Ph.D. School of Medicine, Johns Hopkins University, Baltimore, MD Inositol hexakisphosphate kinases (IP6Ks) catalyze pyrophosphorylation of inositol hexakisphosphate (IP6) into inositol 5-diphospho-1,2,3,4,6-pentakisphosphate (IP7), which is involved in numerous areas of cell physiology including glucose homeostasis, blood coagulation and neurological development. Inhibition of IP6Ks may be effective for the treatment of Type II diabetes, thrombosis, and psychiatric disorders. We performed a quantitative high throughput screen (qHTS) of 158,410 compounds for IP6K1 inhibitors using ankinase activity ADP-Glo Max assay. […] Medicinal chemistry SAR efforts in three chemical series identified potent IP6K1 inhibitors, which were further validated in an orthogonal LC-MS IP7 analysis.
# PROTOCOL TABLE SEQUENCE No. (e.g., 1, 2, 3, etc.); […] (e.g., Cells, Incubation, Reagent, etc.); VALUE and DESCRIPTION. 1. Reagent, 3 uL of 1.3 mM ATP and 130 uM IP6 mixture in assay buffer was dispensed to a white, 1536-well assay plate. 2. Compound, 23 nL of compounds of the top two doses (57.5 uM and 19.1 uM final concentration) of the libraries were dispensed into the mixture using the Kalypsis pintool. 3. Reagent, 1 uL of 2.4 uM IP6K1 was dispensed to the assay plates. 4. Incubation, 2 hr incubation at room temperature. 5. Reagent, 2 uL of ADP-Glo reagent was added to the wells. 6. Incubation, 1 hr incubation at room temperature. 7. Reagent, 4 uL or ADP-Glo substate was added to the wells. 8. Incubation, 45 min incubation at room temperature. 9. Detection, luminescence signal was detected using the ViewLux microplate imager (PerkinElmer).
# % is set by controls: 0 for no effect and ±100 for the full control effect.
row,Compound,activity change
1,Oc1ccc2c3c1O[C@H]1c4[nH]c5c(N=C=S)cccc5c4C[C@@]4(O)[C@@H](C2)N(CC2CC2)CC[C@]314,-97.1% (active)
2,C/C=C(\C)C(O)C(C)/C=C(C)/C=C/C/C(C)=C/Cc1nc(OC)c(OC)c(O[C@@H]2O[C@@H](C)[C@H](O)[C@@H](O)[C@H]2O)c1C (stereo not given in full),-8.45% (inactive)
3,CO[C@]12CC[C@@]3(C[C@@H]1[C@](C)(O)C(C)(C)C)[C@@H]1Cc4ccc(O)c5c4[C@@]3(CCN1CC1CC1)[C@H]2O5,0.147% (inactive)
4,NC(=O)[C@@H](CC1CC1)[C@@H](CCC(F)(F)F)C(=O)N[C@H]1N=C(c2ccccc2)c2cccc(F)c2NC1=O,10.6% (inactive)
5,C[C@@H]1C[C@@H](O)[C@]2(O)O[C@@H]3C[C@@]4(C=O)C(CC[C@@H]5C4CC[C@]4(C)[C@@H](C6=CC(=O)OC6)CC[C@]54O)C[C@H]3O[C@@H]2O1 (stereo not given in full),17.6% (inactive)
